Test results: PubChem BioAssay (Tox21)
Records with an inconclusive call do not appear. Where a call stands in place of a potency, no number is given. Values without a mark were called inactive. The source made the active and inactive calls. The call rests on the fitted dose curve; in most records, active means well fitted cell-killing curve with a large enough effect in the repeat runs; inconclusive means weak or mixed curves, or effect the other way; inactive means flat fitted curve, though single readings scatter.

Test: qHTS RealTime-Glo MT Cell Viability Assay in HEK293 cells - 0 hour (AID 1224880); further: top concentration of the series differs between compounds; nearly all actives have a fitted effect of over 45% in size
Settings: RealTime-Glo luminescence; series mostly up to 76.8 µM
Text: U.S. Tox21 Program National Center for Advancing Translational Sciences [NCATS] NIH Chemical Genomics Center [NCGC] U.S. Environmental Protection Agency [EPA] National Institutes of Environmental Health Sciences [NIEHS] National Toxicology Program [NTP] U.S. Food and Drug Administration [FDA] Tox21 Assay Overview: Measure of cell viability is critical in the cell-base assay. Analysis of cell viability is necessary for the characterization of cell responses to cytotoxic drugs and environmental stress. A RealTime-Glo MT Cell Viability Assay to monitor cell viability in real time of continues cell culture during 40 hours of compound treatment was used to screen Tox21 10K library compounds in Hek293 cells. The RealTime-Glo MT Cell Viability Assay is a nonlytic, homogeneous, bioluminescent method to measure cell viability in real time using a simple, plate-based method. The assay involves adding NanoLuc luciferase and a cell-permeant prosubstrate to cells in culture. Viable cells reduce the proprietary prosubstrate to generate a substrate for NanoLuc luciferase. This substrate diffuses from cells into the surrounding culture medium, where it is rapidly used by the NanoLuc Enzyme to produce a luminescent signal. The signal correlates with the number of viable cells, making the assay well suited for cytotoxicity studies.
Tox21 Assay Protocol Summary: The mixture of Hek293 cell suspension and reagents were dispensed at 600cells/6 ul/well in 1536-well tissue culture treated black solid bottom plates using a Multidrop dispenser. After the assay plates were incubated at a 37 C/5% CO2 incubator for 5 hours, 23 nL of compounds dissolved in DMSO, positive and negative controls was transferred to the assay plate by a pintool work station. The plates were incubated at 37 C for 40 hours. The luminescence intensity were measured at 0h, 8h, 16h, 24h, 32h and 40h time points using ViewLux plate reader during compound treatment.

| SMILES | Potency | activity change, negative = cytotoxicity |
| --- | --- | --- |
| c1ccc(C(O[C@@H]2CCCN(CCc3ccc4c(c3)OCO4)C2)c2ccccc2)cc1 | inactive |  |
| OC12N=C(c3ccccc3)SC1Cc1cc(Cl)ccc12 (stereo not given) | inactive |  |
| Cc1c2ccccc2c(C)c2c1ccc1ccccc12 | inactive |  |
| c1cnccn1 | inactive |  |
| CCCCC(CC)COC(=O)CCCCC(=O)OCc1ccccc1 (stereo not given) | inactive |  |
| COc1cc(S(=O)(=O)O)c(C)cc1N=Nc1c(O)ccc2cc(S(=O)(=O)O)ccc12 | inactive |  |
| CN(C)C(=O)COC(=O)Cc1ccc(OC(=O)c2ccc(N=C(N)N)cc2)cc1 | inactive |  |
| CN(C)CCN1CCN(c2cccc(Cl)c2)C1=O | inactive |  |
| CCCCNS(=O)(=O)c1ccc(C)cc1 | inactive |  |
| Nc1nc(N)nc(-c2cc(Cl)ccc2Cl)n1 | inactive |  |
| CCCCCCCCCCC[C@@H](C[C@@H]1OC(=O)[C@H]1CCCCCC)OC(=O)[C@H](CC(C)C)NC=O | inactive |  |
| CC(C)=CCC1=C(O)c2ccccc2C(=O)C1=O | inactive |  |
| CC(C)Cn1cnc2c(N)nc3ccccc3c21 |  | -0.941% [at 15.8 µM] |
| O=C1CCCCCCCCCCCCCCCO1 | inactive |  |
| Nc1nc2c(ncn2COCCO)c(=O)[nH]1 | inactive |  |
| COc1ccc(-c2coc3cc(O)ccc3c2=O)cc1 | inactive |  |
| O=S(=O)(O)c1ccc(N=Nc2c(O)ccc3ccccc23)cc1 | inactive |  |
| C=CCn1c(=O)n(CC=C)c(=O)n(CC=C)c1=O | inactive |  |
| CN(C)Cc1ccccc1O | inactive |  |
| O=[N+]([O-])c1ccc(O)cc1C(F)(F)F | inactive |  |

| SMILES | Potency | activity change, negative = cytotoxicity |
| --- | --- | --- |
| C=CCCC(=O)/C=C/C1C(C)=CCCC1(C)C (stereo not given) | inactive |  |
| CCN(CC)C(=O)c1cc(S(=O)(=O)Cc2ccccc2)c(N2CCC(c3ccccc3)CC2)cc1N(CC)CCN(C)C | inactive |  |
| ClCCl | inactive |  |
| O=C(Oc1ccccc1)Oc1ccccc1 | inactive |  |
| CCCCCCC1CCCC(=O)O1 (stereo not given) | inactive |  |
| CC(N=C(NC#N)Nc1ccncc1)C(C)(C)C (stereo not given) | inactive |  |
| C#C[C@]1(OC(C)=O)CC[C@H]2[C@@H]3CCC4=C[C@@H](OC(C)=O)CC[C@@H]4[C@H]3CC[C@@]21C | inactive |  |
| OC1CCC(C2CCCCC2)CC1 (stereo not given) | inactive |  |
| CCN1C(=O)c2ccccc2C1Nc1ccc(OCCN2CCCCC2)cc1 (stereo not given) | inactive |  |
| C[Si](Cl)(c1ccccc1)c1ccccc1 | inactive |  |
| C[C@@H](O)[C@H](N)C(=O)O |  | -2.75% [at 15.8 µM] |
| Clc1sc(Cl)c(Cl)c1Cl | inactive |  |
| Clc1nnc(Cl)c2ccccc12 | inactive |  |
| COc1cc(C)ccc1O | inactive |  |
| NC(=S)NC(N)=S | inactive |  |
| C=C(C)C(=O)OCCCCCCCCCC | inactive |  |
| COC(=O)c1ccccc1C | inactive |  |
| CCOC(=O)NNc1ccc(N(CC)CC(C)O)nn1 (stereo not given) | inactive |  |
| C#Cc1ccc(-c2ccccc2F)cc1 | inactive |  |
| Oc1c(I)cc(Cl)c2cccnc12 | inactive |  |
